Laboratory results reported in ChEMBL document CHEMBL4513216, “Probing the Open Global Health Chemical Diversity Library for Multistage-Active Starting Points for Next-Generation Antimalarials” (ACS Infect Dis, 2020).
The campaign covered roughly 69,000 compounds. About 8,600 (12%) showed an effect of 50% or more. The sample as a whole holds a higher share of strong results than the screen did.

tested on: Plasmodium berghei; assay: Screen against P. berghei liver stage (PbLuc), transformed with Luciferase, at 10uM; format: functional, HepG2; conditions: tested at 10 uM

Row | Compound | INHIBITION [%]
1 | N#Cc1cccc(OCCN2CCCC2C(=O)Nc2nccs2)c1 (stereo unspecified) | 44
2 | O=C(c1cc2c([nH]c1=O)CCC2)N1CCCC1c1ccc(F)cc1 (stereo unspecified) | 20.6
3 | CC(C)N(C)S(=O)(=O)c1ccc2c(c1)CCN(C(=O)c1cscn1)C2 | 65.2
4 | Cc1c(C2CCCN(C(=O)C3CC3)C2)n2c(nc1=O)CCC2 (stereo unspecified) | 28.4
5 | Cc1cc(C(=O)N(C)S(=O)(=O)C(C)C)ccc1F | 61.9
6 | COc1ccc(C(=O)Nc2ccccc2C(C)C)c(OC)n1 | -17.2
7 | CNC(=O)c1cccc(NC(=O)c2ccnc(N(C)C)c2)c1C | 53.9
8 | CN1C[C@@H]2COC[C@]2(C(=O)NCc2cccs2)C1 | 4.02
9 | CC(C)N1[C@H](Cn2cccn2)C[C@@H]2CN(C3CCOCC3)CC[C@@H]21 | 33
10 | CN(C)c1cc(CNC(=O)c2c(F)cccc2F)ccn1 | -7.35
11 | COc1ccc(CN2CCc3c(nc(-c4ccccn4)[nH]c3=O)C2)cc1 | -11.7
12 | COc1ncc(C2(O)CCN(Cc3cc(F)cc(F)c3)CC2)c(OC)n1 | 39.7
13 | CS(=O)(=O)N1CCO[C@H]2[C@@H](Oc3ncccc3F)CC[C@@H]21 | 32.2
14 | CNS(=O)(=O)c1cccc(C(C)NCc2ccsc2)c1 (stereo unspecified) | 36.3
15 | COc1cccc(CNCc2cccnc2-n2cccn2)c1OC | 16.2
16 | Cn1cc(N2C[C@@H]3CN(Cc4ccoc4)C[C@@H]3C2=O)cn1 | -75
17 | CC(C)c1cc(NC(=O)CN2CCCC2c2noc(C(C)C)n2)on1 (stereo unspecified) | 52.3
18 | Cc1cc(C)n(C2CCN(c3ncnc4c3CCC4)C2)n1 (stereo unspecified) | 36.1
19 | CCC(NC(=O)c1cc(CC(C)C)nn1C)c1cccc(C)n1 (stereo unspecified) | 86.7
20 | Cc1nccc(C2CCCN(C(=O)c3cncnc3)C2)n1 (stereo unspecified) | -38.3
21 | Cc1nc(NC2CC(C)(C)NC(C)(C)C2)c2c(n1)c(C)nn2C | -7.83
22 | Cc1cccc(CN2CCCn3c(nnc3CN3CCCC3=O)C2)n1 | 24.8

Row | Compound | INHIBITION [%]
23 | Oc1cc(-c2cccs2)nc(C2CCCN(CC3=CCCOC3)C2)n1 (stereo unspecified) | 23.9
24 | CN1CCN(S(C)(=O)=O)c2ccc(F)cc21 | 21.8
25 | CCN(CC)C(=O)CN(C)C(=O)c1ccc(-c2ccsc2)nc1C | 59.5
26 | CN(CCc1ccccn1)C(=O)Cn1cc(-c2ccccc2)nn1 | 6.23
27 | CC(C)c1nnc(CN2CCCC3(CC2)CN(C)C(=O)O3)o1 (stereo unspecified) | 23.9
28 | O=C(c1cc(C2CC2)on1)N1CCC(Oc2ncccc2Br)CC1 | 44.2
29 | COc1cc(N2C[C@H]3CCC[C@@H](CN4CCOCC4)[C@H]3C2)ncn1 | 73
30 | Cc1nn(-c2ncnc3[nH]cnc23)c2c1C(C(C)(C)C)CC(=O)N2 (stereo unspecified) | -4.35
31 | CC(NC(=O)N(C)Cc1cccc(OC(F)F)c1)c1nncn1C (stereo unspecified) | 68.2
32 | CS(=O)(=O)N1Cc2ccnn2CC(C(=O)NCc2cccnc2)C1 (stereo unspecified) | 77.4
33 | c1ccc(CNC[C@H]2COCc3nc4cccnc4n32)cc1 | 54.7
34 | Cc1noc(C)c1CN1CCn2cc(CNC(=O)C3CCC3)nc2C1 | 45.2
35 | COc1nn(C)c2c1CCCN(S(=O)(=O)c1cccc(F)c1)C2 | -31.3
36 | c1cn(-c2ccc(N3CCC(NC4CC4)CC3)cc2)cn1 | 56.2
37 | CCNCc1ccc(OCc2ccc3c(c2)OCCO3)cc1 | 67.3
38 | CNC(=O)[C@@H]1C[C@@H](N)CN1C(=O)CCSCc1ccccc1 | -15.1
39 | COc1cccc(CNCc2c(C)nn(C)c2N(C)C)c1 | 38.95
40 | CC(C)C(C(=O)N1CCN(Cc2cscn2)CC1)n1cncn1 (stereo unspecified) | -7.71
41 | c1ncn(CC2CCCN(CC3CCCCC3)C2)n1 (stereo unspecified) | -1.75
42 | N#Cc1csc(CN(CC(=O)N2CCCC2)CC2CCCO2)c1 (stereo unspecified) | 70.9
43 | COCCN1C[C@@H]2CN(Cc3cccc(F)c3)CCC[C@]2(C(=O)O)C1 | -1.64
44 | CC(C)Nc1cccc(CNC(=O)N2CCC(N3CC=CC3)C2)c1 (stereo unspecified) | 19.4

Row | Compound | INHIBITION [%]
45 | CCc1nc2c(NCC3COc4c(cccc4OC)C3)ncnc2o1 (stereo unspecified) | 55.4
46 | CCCc1n[nH]c(C2CN(C(=O)Cn3ccccc3=O)CCO2)n1 (stereo unspecified) | 48.4
47 | COCCOc1ccnc(-c2noc([C@@H]3CCCN3CC3CC3)n2)c1 | 18.4
48 | COCCN(Cc1ccoc1)C(=O)c1c(F)cccc1F | -6.42
49 | CN(C)C(=O)N1CC[C@]2(O)CCN(C(=O)c3ccc(C#N)nc3)C[C@@H]2C1 | 42.4
50 | CO[C@H]1CCN(C(=O)c2ccsc2)[C@@H]2CN(CC3CC3)C[C@H]12 | 0.112
51 | CC(C)n1cc(CN2CCCN(C(=O)C3CCCN3C)CC2)cn1 (stereo unspecified) | 26.4
52 | COc1c(CNCc2ccnc(N3CCCC3)c2)c(C)nn1C | -8.3
53 | Cc1cc(NC(=O)CN2CCCC2c2c(C)nn(C)c2Cl)on1 (stereo unspecified) | -27.9
54 | Cc1nn(C)c2ncnc(N3CCCC(OCc4ccccn4)C3)c12 (stereo unspecified) | -46.6
55 | CC(C)n1nc2c(cc1=O)CN(CCOc1ccc(C#N)cc1)CC2 | -7.94
56 | Cc1ccc(CNC(=O)N(C)Cc2cnn(C)c2)s1 | 25.5
57 | CC(C)CCN1CCCC(Cn2cc(CCO)nn2)C1 (stereo unspecified) | 6.69
58 | COCCN1CCC(NCc2ccc(F)cc2F)C1 (stereo unspecified) | 25.4
59 | OC(COCc1ccccc1)CN1CC(n2cccn2)C1 (stereo unspecified) | 39.6
60 | Cc1cn(-c2ccccc2)nc1NS(=O)(=O)c1cc(C(=O)O)ccc1Cl | 25.4
61 | c1csc(-c2nc(CN3CCCCC3Cn3cccn3)co2)c1 (stereo unspecified) | 11.5
62 | N[C@@H]1c2ccccc2C2(CCN(c3ncccc3C(F)(F)F)CC2)[C@H]1O | 86.6
63 | O=C(c1ccnnc1)N1C[C@@H]2C[C@@H](c3nc(C4CC4)cs3)O[C@@H]2C1 | -60.2
64 | CC(C)CCc1n[nH]c(C(=O)O)c1Br | 11.7
65 | CNc1nc(C(=O)N2CCC3(CCCN(CCOC)C3=O)C2)cs1 (stereo unspecified) | 36.2
66 | COCCn1cnc2ccc(NC(=O)c3ccc(OC)cc3)cc2c1=O | -13.6

Row | Compound | INHIBITION [%]
67 | COC(=O)Cn1c(=O)[nH]c2cn(-c3cccc(C)c3)c(=O)n21 | -9.39
68 | CCN1CCC(CC(=O)NCCc2nc(C)cc(C)n2)CC1 | -26.1
69 | CCc1ncc(CN2CCC(CCc3ccccc3)CC2)cn1 | 37.8
70 | CC(C)c1ccc(CNC(c2ccc(F)cn2)C(C)C)cc1 (stereo unspecified) | 48.9
71 | CCC(=O)N1CCC2(CCC(N3CCCC3)c3ccccc32)CC1 (stereo unspecified) | 40.8
72 | O=C(Nc1cnc(N2CCOCC2)nc1)c1ccc(C(F)(F)F)cc1 | 77.9
73 | O=C(CCc1ccccc1F)NC1CCCN(c2ccccn2)C1 (stereo unspecified) | -40.55
74 | Cc1nc(C(=O)N[C@H]2COC[C@@H]2N2CCCCC2)cs1 | 11.3
75 | O=C(C1CCC2(CCN(c3ncccn3)CC2)CO1)N1CCCC1 (stereo unspecified) | -7.24
76 | CCn1cc(NC(=O)CN2CCC(Oc3ccccc3C)CC2)c(C)n1 | -0.275
77 | O=C1CC2(CCN(C(=O)C3CCCCC3)C2)Nc2ccccc2N1 (stereo unspecified) | 28.4
78 | Cc1ccc(CN2CCOC3(COCCN(C(C)C)C3)C2)o1 (stereo unspecified) | 43
79 | Cc1noc(CN2CCC(Cc3ccc(F)cc3)CC2)n1 | 57.2
80 | N#Cc1ccc(CN2CCCN(C(=O)CCn3cncn3)CC2)cc1 | -14.3
81 | Cn1ccc(C(=O)NC2CCC23CCN(Cc2cccnc2)CC3)c1 (stereo unspecified) | 23.5
82 | CNC(=O)[C@H]1C[C@H]2OCC[C@H]2N(Cc2ccc(C)o2)C1 | 10.3
83 | CC(=O)N1CCCC1c1cc(N2CCN(CC3CC3)CC2)cc(C)n1 (stereo unspecified) | 45.6
84 | c1cnc(-c2cnc(N3CCCCC3)nc2C2CCCO2)cn1 (stereo unspecified) | -14.1
85 | CC(C)c1nn(C)cc1CNCc1cccnc1N(C)C | 14.7
86 | Cc1nn(C)c(C)c1CCC(=O)N(C)Cc1ccc2nsnc2c1 | -18.3
87 | Cc1cccc(C2(C(=O)NCC3CN(C)CCO3)CC2)c1 (stereo unspecified) | 19.8
88 | COCC(c1cccc(C(F)(F)F)c1)N(C)C(=O)c1ccoc1 (stereo unspecified) | 40.49

Row | Compound | INHIBITION [%]
89 | O=C(c1ccccc1)N1CCCN(C(=O)c2ncncc2Cl)CC1 | 74
90 | Cc1ncccc1CNc1ccc(OCCO)nc1 | -89.9
91 | O=C(C1CCOCC1)N1CCc2ncnc(-c3ccccc3)c2CC1 | -28.8
92 | Cc1cccc(OC2CCN(C(=O)NCCn3ccnc3)CC2)c1C | -4.13
93 | Cc1ccc(S(=O)(=O)NC[C@H]2OC[C@@H](NCc3cccs3)[C@@H]2O)cc1 | 52.5
94 | CSc1ccccc1CN1C[C@@H]2CC[C@H]1CN(Cc1[nH]cnc1C)C2 | 60.3
95 | CC(=O)N1CCC[C@@H](NCc2cccc(F)c2)[C@@H]1c1ccc(C)s1 | -32.2
96 | COc1ccc2c(c1)nc1n2[C@@H](CNCc2ccccc2)COC1 | 43.1
97 | O=C(COCCc1ccccc1)N1CCCC(n2cccn2)C1 (stereo unspecified) | 61.9
98 | Cc1cc(C)c2c(c1)C(NCc1c(C)nn(C)c1N(C)C)CCO2 (stereo unspecified) | 16.515
99 | COc1cc(C)ccc1OCCC(=O)N1CCC(C(N)=O)C1 (stereo unspecified) | -24.9
100 | CCc1nnsc1C(=O)N1CCOC(c2nc(C(C)C)n[nH]2)C1 (stereo unspecified) | -2.61
101 | Fc1ccc(-c2nc(CN3CCn4c(nnc4C4CC4)C3)co2)cc1 | -21.7
102 | CCn1c(CNCC2CCCN2c2cccnn2)nc2ccccc21 (stereo unspecified) | -0.113
103 | COC(=O)c1ccc(OC)c(Cn2cc(N)cn2)c1 | 18.9
104 | Cc1cnn(Cc2cc(F)ccc2F)c1NC(=O)NC1CC1 | 35.6
105 | COc1ccc(NC(=O)Cc2c(C)nn(C)c2C)cc1F | 47.3
106 | Cc1c(C)n(-c2ccccn2)c2nc3c(c(N)c12)CCCC3 | 67.1
